Only some compounds are listed: those with a hit (about 18% of all), similar ones and a draw of the others.
TDP1 inh: qHTS Assay for Inhibitors of Tyrosyl-DNA Phosphodiesterase (TDP1); 350,000 compounds, 0.28% hits; Potency, µM (top dose mostly 130 µM), usual class: inhibitors; AID 485290, 2010; Tyrosyl-DNA phosphodiesterase 1 (Homo sapiens), Q9NUW8; recombinant TDP1, AlphaScreen DNA substrate cleavage; also: nearly all actives have a fitted effect of over 40% in size
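Here, a 5' biotin and 3' phosphotyrosine-FITC DNA oligonucleotide reports Tdp1 activity: intact substrate bridges AlphaScreen beads, while cleavage leaves a 3' phosphate and drops signal. All incubations at room temperature.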
IL-1B inflam inh: qHTS for Inhibitors of Inflammasome Signaling: IL-1-beta AlphaLISA Primary Screen; THP-1 LPS/ATP IL-1B secretion, AlphaLISA, 16 h; stronger effect = lower value; activity change, % at 57.5 µM; 360,000 compounds, 4.7% hits; in the data active = activity change below about -50%; inconclusive = mostly about -30% to -49%
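Secreted IL-1B measured by AlphaLISA bead assay after 16 h compound exposure of THP-1 cells; compounds (final up to 57.5 uM) added 1 h before LPS (250 ng/mL) and ATP (1.25 mM) stimulation; lower signal means less secretion.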
DT40 TDP1 no CPT: qHTS for Inhibitors of human tyrosyl-DNA phosphodiesterase 1 (TDP1): qHTS in cells in absence of CPT; DT40 Tdp1-/- hTDP1 cells, no CPT, ATP luminescence, 48 h; Potency, µM (doses to about 46.2 µM), most hits filed as inhibitors; 420,000 compounds, 15% hits; AID 686978, 2013; also: nearly all actives have a fitted effect of over 55% in size
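No-CPT arm: Tdp1-/-;hTDP1 DT40 cells (400/well) plus compounds, incubated ≥48 hr at 37 °C. Readout CellTiter-Glo luminescence.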
Six1-Eya2 inh: qHTS Assay for Inhibitors of the Six1/Eya2 Interaction; 360,000 compounds, 0.56% hits; activity change, % (test concentration not listed); AID 651725, 2012; AlphaScreen GST-Six1/His-Eya2 binding, biochemical; stronger effect = lower value; in the data active = activity change below about -65%; inconclusive = mostly about -30% to -63%
Target sequence (O00167 whole entry, looked up): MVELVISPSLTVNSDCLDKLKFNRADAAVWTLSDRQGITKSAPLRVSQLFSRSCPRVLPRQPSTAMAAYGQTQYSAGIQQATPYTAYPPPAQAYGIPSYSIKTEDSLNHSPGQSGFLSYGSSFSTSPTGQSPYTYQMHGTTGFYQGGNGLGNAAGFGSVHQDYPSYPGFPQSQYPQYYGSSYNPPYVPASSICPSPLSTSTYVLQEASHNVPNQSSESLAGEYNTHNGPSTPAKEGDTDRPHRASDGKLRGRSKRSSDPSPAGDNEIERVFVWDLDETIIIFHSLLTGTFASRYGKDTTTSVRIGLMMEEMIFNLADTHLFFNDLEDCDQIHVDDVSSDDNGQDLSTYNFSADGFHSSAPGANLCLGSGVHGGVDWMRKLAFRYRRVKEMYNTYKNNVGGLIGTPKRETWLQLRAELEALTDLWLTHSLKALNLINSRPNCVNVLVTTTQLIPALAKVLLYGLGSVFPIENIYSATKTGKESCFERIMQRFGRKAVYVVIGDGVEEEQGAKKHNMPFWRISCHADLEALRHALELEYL
Target sequence (Q15475 whole entry, looked up): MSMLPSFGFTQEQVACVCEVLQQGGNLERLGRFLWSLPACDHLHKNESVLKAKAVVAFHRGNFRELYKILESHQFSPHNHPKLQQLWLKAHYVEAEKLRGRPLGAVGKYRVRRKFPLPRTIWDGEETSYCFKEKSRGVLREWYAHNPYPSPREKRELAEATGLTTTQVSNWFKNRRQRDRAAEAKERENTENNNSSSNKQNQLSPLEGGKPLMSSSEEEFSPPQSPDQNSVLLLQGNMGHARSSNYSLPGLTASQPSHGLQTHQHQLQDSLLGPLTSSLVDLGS
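AlphaScreen with GST-Six1 and His-Eya2 (5X mix: 250 nM and 500 nM), glutathione donor and nickel acceptor beads; buffer 50 mM Tris pH 8.0, 300 mM NaCl, 1 mM TCEP; 1 h at 37 C in the dark.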
CtBP-E1A blk: qHTS Assay for Inhibitors of the CtBP/E1A Interaction | AlphaScreen GST-E1A/His-CtBP binding, 1536-well; stronger effect = lower value | activity change, % (concentration not given with the values) | 340,000 compounds, 0.49% hits; in the data active = activity change below about -65%; inconclusive = mostly about -30% to -63%
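In 5 uL wells, 23 nL compound meets equimolar GST-E1A and His-CtBP (5X stock 125 nM each) for 2 h, 37 °C. Beads (5X, 50 ug/mL) then 1 h, 37 °C, dark.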
TDP1 cell CPT: qHTS for Inhibitors of human tyrosyl-DNA phosphodiesterase 1 (TDP1): qHTS in cells in presence of CPT. chicken DT40 Tdp1-/-;hTDP1 cells + 20 nM CPT, ATP luminescence, 48 h. Potency, µM (series often up to 46.2 µM), actives largely listed as inhibitors. 420,000 compounds, 12% hits; also: nearly all actives have a fitted effect of over 55% in size
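Chicken DT40 Tdp1-/- cells complemented with human TDP1, 400 cells/well, exposed to compounds plus 20 nM camptothecin for at least 48 h at 37 C; viability read as ATP content by CellTiter-Glo luminescence.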
Numbers stand for hits; 0 = inactive; ? = inconclusive; - = no result shown; [ ] = another dose, or the depositor's remark. Unless noted, calls follow the shape of the dose curve; as a rule, active = well fitted curve in the direction sought with a large enough effect; inconclusive = small, poorly fitted or top-dose-only effect, or another doubt; inactive = no such curve, though single readings can be large; an effect the other way counts as inactive or inconclusive.

SMILES | TDP1 inh | IL-1B inflam inh | DT40 TDP1 no CPT | Six1-Eya2 inh | CtBP-E1A blk | TDP1 cell CPT
OCCN1CCN(c2nc(-c3ccccc3)c3cc(Cl)ccc3n2)CC1 | 0 | -52 | 23µM | 0 | 0 | ?
N#Cc1ccc(-c2nc3c4ccccc4ccn3c2Cc2ccccc2C(F)(F)F)cc1 | - | 0 | ? | 0 | 0 | ?
C=CCn1c(CCCNC(=O)C(C)(C)C)nc2ccccc21 | 0 | 0 | ? | 0 | 0 | ?
O=C(CCN1C(=O)/C(=C/c2ccc3c(c2)OCO3)SC1=S)Nc1ccc(C(=O)O)cc1 | - | 0 | 0 | 0 | 0 | 0
COc1ccc2c(c1)c(CC(=O)Nc1ccc(C(C)=O)cc1)c(C)n2C(=O)c1ccc(Cl)cc1 | 0 | 0 | 16.4µM | 0 | 0 | 20.6µM
CCCCCCn1c(O)c(/C=C2\C=NN=C2c2ccccc2)sc1=S | 0 | -87.5 | 23.1µM | ? | 0 | ?
COc1cccc(CNC(=O)CN2CCC(c3nc4ccc(C)cc4[nH]3)CC2)c1 | 0 | -61 | ? | 0 | 0 | ?
COc1ccc(NC(=O)CSc2nnc(C3CCCCC3)n2N)c(OC)c1 | 0 | 0 | 0 | 0 | 0 | 0
O=C(N/N=C/c1ccncc1)c1ccncc1 | - | 0 | 0 | 0 | 0 | 0
CSCC(=O)N1CCCC(CO)(CCCc2ccccc2)C1 (configuration not stated) | - | 0 | 0 | 0 | 0 | 0
NCCC(=O)N1c2ccccc2Sc2ccc(Cl)cc21 | 0 | ? | ? | 0 | 0 | ?
CC(=O)c1cccc(NC(=O)COC(=O)c2ccccc2C)c1 | 0 | 0 | 0 | 0 | 0 | 0
COc1cccc(NC(=O)CCc2nc(-c3cccs3)no2)c1 | 0 | 0 | 0 | 0 | 0 | 0
CCOc1ccc(S(=O)(=O)N2CCOCC2)c2ccccc12 | 0 | 0 | 0 | 0 | 0 | 0
CC(C)(C)C1=CC(=O)C(=O)C(C(C)(C)C)=C1 | 0 | -65 | 1.3µM | 0 | - | 0.65µM
Cc1cccc(-c2noc(-c3ccccc3C(=O)NCc3ccco3)n2)c1 | - | ? | 20.6µM | 0 | 0 | 20.6µM
COc1cccc(OCc2cc(/C=N/NC(=O)c3ccn[nH]3)ccc2OC)c1 | 0 | 0 | 26µM | 0 | 0 | ?
Cc1cc(-c2nn3c(-c4ccccc4)nnc3s2)c2ccccc2n1 | 0 | 0 | 18µM | ? | ? | ?
CCc1nc2c(OCc3ccc(Cl)cc3)cccn2c1N(C)C(=O)c1ccc(C)cc1 | - | ? | 18.4µM | 0 | 0 | 18.4µM
CC(C)CN1CCN(Cc2cnc(-c3ccc(Cl)cc3)nc2)CC1CCO (configuration not stated) | 0 | 0 | ? | 0 | - | ?
CCN(C1CCCCC1)S(=O)(=O)c1ccc(OC)c(C)c1 | - | 0 | 16µM | 0 | 0 | 15µM
CCOCCn1ccc2c(OCC(=O)Nc3ccc(OC)cc3OC)cccc2c1=O | - | 0 | ? | ? | 0 | 0
COc1ccc(C(=O)NCCOc2cccc(OC)c2)cc1 | 0 | 0 | ? | 0 | - | 0
CCC(=O)Nc1cccc(NC(=S)NC(=O)c2cc3ccccc3o2)c1 | 0 | 0 | ? | 0 | 0 | ?
CC(=O)N(Cc1cccnc1)c1cccc(-c2nc3ccccc3s2)c1 | 0 | -62 | ? | 0 | 0 | ?
SMILES | TDP1 inh | IL-1B inflam inh | DT40 TDP1 no CPT | Six1-Eya2 inh | CtBP-E1A blk | TDP1 cell CPT
CC1(C(=O)NS(=O)(=O)C2CC2)CCCN(C(=O)C2(c3ccc(Cl)cc3)CCCC2)C1 (configuration not stated) | - | 0 | 12µM | 0 | 0 | ?
CCC(C)n1c(=N)c(C(=O)NC2CCCCC2)cc2c(=O)n3ccccc3nc21 (configuration not stated) | - | - | 16µM | - | - | ?
CCCNc1nc2c(c(=O)n(C)c(=O)n2C)n1Cc1ccc(F)cc1 | 0 | 0 | 9.2µM | 0 | 0 | 6.5µM
N#CC1=C(N)Oc2c(ccc3ccccc23)C1c1cccs1 (configuration not stated) | 0 | 0 | 0.631µM | 0 | 0 | 0.562µM
C=CC(=O)N1C/C(=C/c2ccc(F)cc2)C(=O)/C(=C\c2ccc(F)cc2)C1 | - | -84 | 0 | ? | 0 | 0.82µM
Cc1ccc(S(=O)(=O)NCCc2c[nH]c3ccccc23)cc1 | - | 0 | 0 | 0 | 0 | 0
CCCC(=O)Nc1ccc2c(c1)nc(CCN1CCN(c3ccccn3)CC1)n2C | - | 0 | 0 | 0 | 0 | 0
COc1ccc2nc(NC(=O)CSCC(=O)Nc3cc(C)on3)sc2c1 | 0 | 0 | 0 | 0 | 0 | 0
O=C(CCS(=O)(=O)Cc1ccccc1)N1CCc2ccccc2C1 | 0 | 0 | 0 | 0 | 0 | ?
CCOc1ccc(S(=O)(=O)NCCC(=O)NCc2ccncc2)cc1 | - | 0 | 0 | 0 | 0 | 0
S=c1[nH]nc(-c2ccco2)n1/N=C/c1cccc(Cl)c1Cl | 0 | 0 | ? | 0 | 0 | 0
CCCn1c(=O)n(C)c(=O)c2c(SCC(=O)NCC(c3ccccc3)N(C)C)nc(CC(C)C)nc21 (configuration not stated) | 0 | ? | 18µM | 0 | 0 | 21µM
O=C(O)C1CCCN1C(=O)c1cccs1 (configuration not stated) | 0 | 0 | 0 | 0 | 0 | 0
CCC(C)NC(=O)CNC(=S)N(CCCN1CCOCC1)Cc1cccs1 (configuration not stated) | 0 | 0 | ? | 0 | 0 | 0
COc1cc2ccc(C(C)=O)cc2cc1OC | - | 0 | 0 | 0 | 0 | 0
COc1ccc(N2CCN(C(=O)c3ccc(-c4nc5ccccc5s4)o3)CC2)cc1 | 0 | 0 | 12µM | 0 | 0 | 16µM
Cc1c(Br)cnc2ccccc12 | - | - | 0 | - | - | 0
O=C(NCCCc1ccccc1)c1cccc(S(=O)(=O)N2CCOCC2)c1 | 0 | 0 | 0 | 0 | - | 0
CCOc1ccccc1NC(=O)c1cc(-c2cc(OC)c(OC)c(OC)c2)nc2ccccc12 | 0 | 0 | 7.31µM | 0 | 0 | 10.3µM
COc1ccc(-c2noc(N3CCC(C(=O)Nc4cccc(C)c4C)CC3)n2)cc1 | 0 | - | 14.6µM | - | - | ?
CC(C)CCNC(=O)c1cccc(S(=O)(=O)N2CCc3ccccc32)c1 | 0 | 0 | ? | 0 | 0 | 15µM
Cc1ccc(C)c(N2CCN(CCCNC(=O)Cn3cc4c(n3)CCC(C)C4)CC2)c1 (configuration not stated) | 0 | 0 | 15µM | 0 | 0 | 16µM
CN1CCN(C(=O)/C=C/c2cn(-c3ccccc3)nc2-c2ccc3c(c2)OCCO3)CC1 | 0 | -61.6 | 0 | 0 | 0 | 0
COCCn1c(C(=O)N2CCCC2)cc2c1C[C@H]1CN(C(=O)c3ccccc3)[C@@](Cc3ccc(F)cc3)(C(=O)OC)[C@@H]21 | 0 | 0 | ? | 0 | 0 | 0
COc1ccccc1S(=O)(=O)Nc1ccc(-c2nnc3n2CCCCC3)cc1 | 0 | 0 | 0 | 0 | 0 | 0

High-throughput results from PubChem.
